PubChem BioAssay (NCI)
About 83,000 compounds went through this panel and 20% of them were active in at least one assay; those are over-represented in the sample as a whole.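 The endpoint reported here, percent growth, reads 100 for growth as untreated, 0 for no net growth and -100 for all cells dead.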 Unmarked numbers belong to inactive results. Calls of active or inactive are those of the source.

Tested on: CAKI-1 renal
Assay: NCI-60 one-dose screen, 48 h (100 = growth as untreated, 0 = no growth, -100 = all killed)
Conditions: 10 µM unless noted
Procedure: Growth inhibition of the CAKI-1 human tumor cell line is measured as a screen for anti-cancer activity. Cells are grown in 96 well plates and exposed to the test compound for 48 hours. Compounds are tested at a single concentration, which is 10^-5 M for most compounds. The reported endpoint is percent growth (GI% or GIPRCNT), where numbers from 0 - 100% represent growth inhibition, and numbers from -100% - 0 represent cell death. For example, a value of 40 represents 60% growth inhibition. A value of 0 means no net growth occurred over the course of the experiment. A value of -40 indicates 40% of cells at the beginning of the experiment died by the end of the experiment. A value of -100 means all cells are dead at the end of the experiment.
NCI-60 Human Tumor Cell Lines Screen was performed using the standard one-dose NCI protocol, which is described in more detail at https://dtp.cancer.gov/discovery_development/nci-60/default.htm.
Compounds with GIPRCNT values below 10 were considered active. Activity score was based on GIPRCNT using the following formula: […]
Score is 0 for GIPRCNT values of 100 or above, 50 for GIPRCNT values of 0, and 100 for GIPRCNT values of -100.

SMILES | growth
Nc1cc(-c2c[nH]c3ccccc23)nc2cc(-c3c[nH]c4ccccc34)nn12 | 59.4%
C#C[C@]1(O)CC[C@H]2[C@@H]3CC=C4c5sc(Nc6ccc(Cl)cn6)nc5CC[C@]4(C)[C@H]3CC[C@@]21C | 29.1%
CCCSc1nc(Nc2ccc(/C(C)=N\NC(N)=S)cc2)c(C#N)c(-c2ccc(OC)cc2)n1 | -7.3% (active)
N#Cc1nc(-c2ccccc2)oc1S(=O)(=O)N1CCN(CCc2ccccn2)CC1 | 54.3%
O=C(c1ccc(Cl)cc1)C1[C@H](c2ccc(Cl)cc2)[C@@H](c2ccccc2)NC12C(=O)Nc1ccc(Br)cc12 (stereo not given in full) | 27.6%
Cc1ccc(C(=O)Nc2cccc(C(F)(F)F)c2)cc1Nc1nc(-c2cnccn2)nc2c1cnn2C | 48.9%
N#Cc1c(-c2ccc(Cl)cc2)nc2c(-c3ccccc3)c(Nc3ccccc3)nn2c1N | 35.1%
CCN(CC)c1ccc(C=O)c(OCc2cn(CC(=O)Nc3ccc(Cl)cc3)nn2)c1 | 57.5%
COc1cc(OC)c(S(=O)(=O)NNC(=O)c2ccncc2)cc1C(=O)/C=C/c1ccc(C)cc1 | 72.4%
O=C(N/N=C/c1ccc(Br)s1)c1[nH]c2ccc(Br)cc2c1-c1ccccc1 | 22.8%
C/C(=N\NC(N)=O)c1c(O)sc(=O)[nH]c1=O | 96.9%
CS(=O)(=O)Nc1ccc(-c2nn(-c3ccc(S(C)(=O)=O)cc3)cc2/C=C/C(=O)c2ccc(NC(=O)CO[N+](=O)[O-])cc2)cc1 | 97.7%
c1ccc2c(NCCCN3CCOCC3)c3oc4ccccc4c3nc2c1 | -27% (active)
CN(C)c1ccc(-c2c(NC(C)(C)C)nc3c(OCCc4ccccc4)cccn23)cc1 | 11.7%
Oc1c(Cl)cc(Cl)c2ccc(CN3CCCCC3)nc12 | 36.2%
O=C(CCCN1C(=O)/C(=C/c2ccccc2F)SC1=S)N1CCOCC1 | 89.2%
Cc1sc2nc(NCc3ccccc3Cl)[nH]c(=O)c2c1C | 87.2%
Cc1nc(-c2cc3ccccc3oc2=O)ccc1C(=O)/C=C/c1ccc(Cl)c(Cl)c1 | 95.7%
COc1ccc(C(=O)/C=C/c2ccc(OCc3ccc(Cl)cc3)c(OC)c2)cc1OC | 59.7%
COc1ccc(N/N=C/c2c(-c3ccc(S(C)(=O)=O)cc3)nc3ccccn23)cc1 | 20.3%

SMILES | growth
COc1ccc2[nH]cc(-c3cc(N)n4nc(-c5c[nH]c6ccc(OC)cc56)cc4n3)c2c1 | -52.1% (active)
O=C(N/N=C/c1ccco1)c1[nH]c2ccc(Br)cc2c1-c1ccccc1 | 30.3%
O=C(N/N=C/c1ccc[nH]1)c1[nH]c2ccc(Br)cc2c1-c1ccccc1 | 21.2%
Cn1ccnc1C(=O)/C=C/c1ccc(NC(=O)Nc2ccc(F)cc2)cc1 | 55.1%
COc1ccc(-c2cc(C(=O)N=Nc3c(O)[nH]c4ccccc34)c3ccccc3n2)cc1OC | 94.9%
C#Cc1nc(C2=C(C)C(OC(=O)CCC(=O)O)CC2)cs1 (stereo not given) | 101%
OC1CCN(CCCOc2c3ccc(Cl)cc3nc3c2oc2ccc(Cl)cc23)CC1 | 3.71% (active)
Clc1ccc(Cc2nnc3sc(-c4cccnc4)nn23)cc1 | 84%
Clc1ccc2c(NCCCN3CCOCC3)c3oc4ccccc4c3nc2c1 | 30.4%
CCN1CCN(/C(=N\c2sc(-c3ccccc3)nc2-c2ccccc2)c2ccccc2)CC1 | 65.3%
Cc1ccc(-c2nc(C(Cl)Cl)nc3cc(-c4ccccc4)nn23)cc1 | -22.9% (active)
Nc1cc(-c2c[nH]c3ccc(Cl)cc23)nc2cc(-c3c[nH]c4ccc(Cl)cc34)nn12 | 35.6%
OC1CCc2c(-c3ccc4ncnc(N5CCc6cc(F)c(Cl)cc65)c4c3)cncc21 (stereo not given) | 22.5%
CCN1C(=S)N(CC)C2C1NN=C1SC(c3ccccc3)=CC(=O)N12 (stereo not given) | 98.6%
COc1ccc(C(=O)/C=C/c2ccc(OCc3ccc(C)cc3)c(OC)c2)cc1OC | 61.4%
C#Cc1nc(C2=C(C)C(=O)/C(=N/OC(C)=O)C2)cs1 | 58.5%
Cc1cc2nc3c4cc(Cl)ccc4n(CC(=S)NCCN(C)C)c3nc2cc1C | -92.3% (active)
Clc1ccc2c(NCCCn3ccnc3)c3oc4ccccc4c3nc2c1 | 22.1%
CC(C)(O)c1cncc(-c2ccc3ncnc(N4CCc5cc(F)c(Cl)cc54)c3c2)c1 | 10.6%
Cc1ccccc1NC(=O)/C=C/c1ccc(OCCOc2ccc3c(C)cc(=O)oc3c2)cc1 | 95.1%
